The text below walks through data of PubChem BioAssay AID696 (Sanford-Burnham Center for Chemical Genomics, 2007).

The structures appear in SMILES notation. About 1,200 (1.2%) of roughly 96,000 compounds were called active. What follows is part of a selection rich in actives, with near analogues and random picks from the rest. Values without a mark were called inactive. Cut-off read from the data, not from the text of the source: active = activation fold above about 2; inactive = the rest.

For the assay, the target named is Alkaline phosphatase, placental type (Homo sapiens) (UniProt P05187). Description: PLAP enzyme activators, biochemical, luminescence, HTS (AID 696). Particulars: purified PLAP enzyme, luminescent substrate read-out; at 20 µM; active compounds read high.
Alkaline phosphatase, placental type (Homo sapiens), sequence (P05187 whole entry, looked up): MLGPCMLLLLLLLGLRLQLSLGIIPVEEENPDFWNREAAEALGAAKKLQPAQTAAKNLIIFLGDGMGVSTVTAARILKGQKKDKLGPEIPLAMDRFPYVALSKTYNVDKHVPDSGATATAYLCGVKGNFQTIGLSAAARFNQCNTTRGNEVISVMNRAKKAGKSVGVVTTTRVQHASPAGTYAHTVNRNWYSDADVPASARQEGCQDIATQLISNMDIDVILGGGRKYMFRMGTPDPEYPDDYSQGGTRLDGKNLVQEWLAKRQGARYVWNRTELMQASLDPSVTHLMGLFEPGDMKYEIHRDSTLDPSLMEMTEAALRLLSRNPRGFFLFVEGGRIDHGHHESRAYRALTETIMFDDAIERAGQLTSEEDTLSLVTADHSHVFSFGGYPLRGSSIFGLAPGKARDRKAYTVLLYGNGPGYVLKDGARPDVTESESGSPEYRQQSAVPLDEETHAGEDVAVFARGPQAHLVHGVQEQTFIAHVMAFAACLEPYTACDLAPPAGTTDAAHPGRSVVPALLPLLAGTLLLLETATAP
Take `COc1ccc(C2SCCN2S(=O)(=O)c2ccccc2)cc1OC` (centres undefined): the activation fold was 1.3.

For the compound `O=C(CSCc1ccccc1)N1CCc2ccccc21`, the activation fold is 0.7.

Consider `CCCCNC(=S)NNC(=O)c1cc(C)on1`, for which the activation fold is 2 (active).

As to `Cn1c(N)c(C(=O)COC(=O)C23CC4CC(CC(C4)C2)C3)c(=O)n(C)c1=O`, the activation fold is 1.9.

As for `CCOc1ccc2nc(NCCNS(=O)(=O)c3ccccc3)c(C#N)cc2c1`, the activation fold was 1.

On to `Cc1[nH][nH]c(=O)c1N=Nc1ccccc1`, for which the activation fold is 1.1.

Turning to `Cc1cc(C)nc(SC(C)C(=O)N/N=C/c2cccs2)n1` (centres undefined), the activation fold was 0.9.

Take `COc1ccc(CC(=O)Nc2nc3n(n2)C(c2ccccc2)CC(=O)N3)cc1OC` (centres undefined): the activation fold was 1.5.

For the compound `Cc1cccc(NC(=O)CSc2nnc(-c3ccco3)o2)c1`, the activation fold is 2 (active).

As for `COc1ccc(S(=O)(=O)Nc2ccc3oc(C)c(C(C)=O)c3c2)cc1`, the activation fold was 1.3.

In the case of `COc1ccccc1NC(=O)c1ccc2nc(N3C(=O)CCC3=O)sc2c1`, the activation fold was 1.1.

With `CCc1ccc(N(CC)c2ncnc3nc[nH]c23)cc1`, the activation fold was 2 (active).

On to `Cc1ccc(C)c(N2CCN(S(=O)(=O)c3ccc4c(c3)oc(=O)n4C)CC2)c1`, for which the activation fold was 1.4.

As to `CCOC(=O)CSc1nnc(CNC(=O)Cc2ccccc2)n1-c1ccccc1OC`, the activation fold was 1.

As to `CCN(CC)S(=O)(=O)c1ccc2nc(COC(=O)c3n[nH]c4ccccc34)[nH]c2c1`, the activation fold was 1.8.

As for `CCOC(=O)c1nnn(-c2nonc2-n2cccc2)c1CN1CCC(C(=O)OCC)CC1`, the activation fold is 1.2.

Regarding `O=C(NCCN1C(=O)C2C3C=CC(C3)C2C1=O)Nc1ccccn1` (centres undefined), the activation fold was 1.1.

`CC(=O)c1sc(NC(=O)c2cccc3ccccc23)nc1C`: the activation fold is 1.

As for `Nc1nc(SCCOc2ccccc2)n[nH]1`, the activation fold was 2 (active).

As for `CCn1c(C)nc2cc(C(=O)NNS(=O)(=O)c3ccc(C)cc3C)ccc21`, the activation fold was 1.

On to `CN(C(=O)CSc1nnc(N)s1)c1c(N)n(Cc2ccccc2)c(=O)[nH]c1=O`, for which the activation fold is 1.1.

For the compound `CCOC(=O)c1c(NC(=O)CCl)sc(C(=O)N(CC)CC)c1C`, the activation fold is 1.7.

In the case of `O=c1c2ccccc2nc(CSc2nnnn2-c2ccccc2)n1-c1ccccc1`, the activation fold is 0.9.

As for `COC(=O)c1ccc(CSc2nnc(NC(C)C)s2)cc1`, the activation fold is 0.9.

In the case of `COc1ccc(C(=O)NC(=S)NNC(=O)CCc2ccccc2)cc1`, the activation fold is 1.

In the case of `Cc1nn(C)cc1/C=C1\CCC/C(=C\c2cn(C)nc2C)C1=O`, the activation fold was 1.8.

As for `CCOc1ccccc1Oc1cn[nH]c1-c1ccc(OC)cc1O`, the activation fold is 2.8 (active).

For the compound `CC(C)CNC(=S)NNC(=O)c1ccccc1OC(F)F`, the activation fold was 1.6.

With `C=CCNC(=S)NNc1ncnc2sc3c(c12)CC(C)(C)OC3`, the activation fold is 2.2 (active).
